An excerpt weighted towards active compounds, which were near 8.7% of everything screened.
AMA1 RON2 block: qHTS for Inhibitors of AMA1-RON; Towards Development of Antimalarial Drug Lead: Primary Screen; Plasmodium falciparum AMA1 (3D7) - RON2 peptide interaction; AlphaScreen AMA1-biotinylated RON2 peptide binding; Potency, µM (highest dose often 58.2 µM), usual class: inhibitors; actives 0.2% (n = 360,000); further: nearly all actives have a fitted effect of over 45% in size
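AMA1 (3D7) with his tag at 25 nM final met compounds first, then biotinylated RON2 peptide at 25 nM; detection used donor plus acceptor beads, 10 µg/mL apiece, read by AlphaScreen after 30 min at room temperature.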
Pf growth 48h: Primary qHTS for delayed death inhibitors of the malarial parasite plastid, 48 hour incubation | P. falciparum luciferase growth in erythrocytes, 48 h | Potency, µM (top dose mostly 28.7 µM), most hits filed as inhibitors | actives 5.9% (n = 310,000) | AID 504832, 2011
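In quantitative HTS format, infected erythrocytes bearing luciferase-reporter parasites were treated for a single generation at 37 C. Luminescence after adding detection reagent served as the growth measure.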
VACV mCherry inh: qHTS for Stage-Specific Inhibitors of Vaccinia Orthopoxvirus: mCherry Reporter Primary qHTS | Vaccinia virus mCherry reporter infection, fluorescence | Potency, µM (highest dose often 36.5 µM), actives largely listed as inhibitors | actives 0.63% (n = 310,000) | AID 720579, 2013; calls by dose curve; tested in A549 cells; further: nearly all actives have a fitted effect of over 35% in size
Pf growth 96h: Primary qHTS for delayed death inhibitors of the malarial parasite plastid, 96 hour incubation. Potency, µM (series often up to 28.7 µM), most hits filed as inhibitors. actives 6.9% (n = 320,000). P. falciparum luciferase reporter growth, 96 h. AID 504834, 2011
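P. falciparum expressing integrated firefly luciferase grown in erythrocytes (2% hematocrit, 0.05% parasitemia final) with compounds for 96 hours at 37 C, 5% CO2. Growth inhibition read as loss of luminescence after adding luciferase detection reagent.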
Vaccinia Venus: qHTS for Stage-Specific Inhibitors of Vaccinia Orthopoxvirus: Venus Reporter Primary qHTS. AID 720580, 2013. actives 0.46% (n = 330,000). Vaccinia virus Venus reporter expression, fluorescence. Potency, µM (doses to about 36.5 µM), actives largely listed as inhibitors; calls by dose curve; tested in A549 cells; further: nearly all actives have a fitted effect of over 30% in size
Each line names hits and unclear results; the compound was inactive in the other large screens. Unless noted, the call rests on the fitted dose curve; in most records, active means well fitted curve in the direction sought with a large enough effect; inconclusive means small, poorly fitted or top-dose-only effect, or another doubt; inactive means no such curve, though single readings can be large; an effect the other way counts as inactive or inconclusive.

C=CCn1c(=O)c2c(nc3n2CCCN3Cc2ccccc2)n(C)c1=O	Pf growth 48h inconclusive (no result: VACV mCherry inh, Vaccinia Venus)
Cc1ccc2nc(NC(=O)CSc3nccn3Cc3ccc(F)cc3)sc2c1	none (no result: AMA1 RON2 block, Pf growth 48h, Pf growth 96h)
Cc1cc(-c2ccc(C)c(S(=O)(=O)N(C)c3ccc(C)c(C)c3)c2)on1	none (no result: AMA1 RON2 block, Pf growth 48h, Pf growth 96h)
CCOc1ccc(/C=N/NC(=O)Cc2csc(Nc3cccc(C(F)(F)F)c3)n2)cc1	Pf growth 48h 9.28µM, Vaccinia Venus inconclusive (no result: VACV mCherry inh, Pf growth 96h)
CCC(=O)NC(c1cc(Cl)c2cccnc2c1O)C1CC1 (stereo not given)	Pf growth 48h 3.7µM, Pf growth 96h 2.9µM (no result: AMA1 RON2 block, VACV mCherry inh, Vaccinia Venus)
CN(C)c1ccc(/C=C/c2ccc3cc(F)ccc3n2)cc1	none (no result: AMA1 RON2 block, Pf growth 48h, Pf growth 96h)
Cc1ccccc1OCc1nnc(SCC(=O)Nc2ccc3nc(SCC(=O)NC(C)(C)C)sc3c2)n1C	Pf growth 48h inconclusive, Vaccinia Venus inconclusive (no result: VACV mCherry inh)
O=C(Nc1cccc(F)c1)C1CCCN(S(=O)(=O)c2cccc3cccnc23)C1 (stereo not given)	Pf growth 48h 9.28µM, Pf growth 96h inconclusive
CCN(CC(=O)Nc1ccc(OC)c(OC)c1)CC(=O)Nc1ccccc1C(F)(F)F	none
O=C(NCC(c1ccc2c(c1)OCO2)N1CCOCC1)c1ccccc1F (stereo not given)	none (no result: AMA1 RON2 block, Pf growth 48h, Pf growth 96h)
CCC1=C(OC(=O)N(CC)CC)N2C(=O)OC(=NCCc3c[nH]c4ccccc34)[C@]2(C)[C@H]2C1=CC[C@H]1C(=O)N(C)C(=O)[C@H]12	Pf growth 48h 10µM, Pf growth 96h inconclusive
Cc1ccc(CCNC(=O)CCCn2nc(C)c3c(C)n(-c4ccc(C)cc4)nc3c2=O)cc1	Pf growth 96h inconclusive
COc1cc(/C=N/N=C(\N)c2nonc2N)cc(OC)c1O	none
Cc1ccc(-n2ccc(-c3nn(-c4ccccc4)ccc3=O)n2)cc1	Pf growth 48h inconclusive, Pf growth 96h 7.4µM
O=C(NCC(c1cccnc1)N1CCN(Cc2ccccc2)CC1)C(=O)Nc1cccc(F)c1 (stereo not given)	none (no result: AMA1 RON2 block, Pf growth 48h, Pf growth 96h)
COc1ccc(C(=O)Nc2ccc(C(=O)N3CCCCC3)cc2)cc1OC	none
O=C(Nc1cccc(Cl)c1)Nc1nnc(CC2=CCCCC2)s1	Pf growth 48h 15µM, Pf growth 96h inconclusive (no result: VACV mCherry inh, Vaccinia Venus)
CCOc1cccc(CN2CCCC(N3CCc4ccccc4C3)C2)c1O (stereo not given)	Pf growth 48h 1.65µM, VACV mCherry inh inconclusive
COc1ccc(OC)c(NC(=O)CCCc2nnc3n(C(C)C)c(=O)c4sccc4n23)c1	none (no result: AMA1 RON2 block, Pf growth 48h, Pf growth 96h)
OC(CNCc1ccccc1)c1ccccc1 (stereo not given)	Pf growth 48h 9.3µM, Pf growth 96h inconclusive
O=C(O)c1ccccc1NC(c1ccccc1)c1ccc2cccnc2c1O (stereo not given)	VACV mCherry inh 8.91µM, Vaccinia Venus inconclusive (no result: Pf growth 48h, Pf growth 96h)
CON(C)S(=O)(=O)c1ccc2c(c1)N(Cc1ccc(C)cc1)C(=O)C1CCCN21 (stereo not given)	Pf growth 48h inconclusive, Pf growth 96h 0.83µM
O=C(Nc1cccc(C(F)(F)F)c1)N1CC2CCCN2c2ccccc21 (stereo not given)	none (no result: AMA1 RON2 block, Pf growth 48h, Pf growth 96h)
Cc1c(C)c(C)c(/C=C/c2ccnc3ccccc23)c(C)c1C	none (no result: AMA1 RON2 block, Pf growth 48h, Pf growth 96h)
COc1cc(OC)c(OC)cc1CNC(=O)c1ccc(S(=O)(=O)N2CC(C)OC(C)C2)cc1 (stereo not given)	Pf growth 48h inconclusive, Pf growth 96h 10µM (no result: VACV mCherry inh, Vaccinia Venus)
COCc1ccc(C(=O)N2CCOc3c(cc(-c4cc(C)c5cccc(OC)c5n4)cc3OC)C2)o1	none (no result: AMA1 RON2 block, Pf growth 48h, Pf growth 96h)
Cc1cccc(N2C(=O)C(Oc3ccc(Cl)cc3Cl)C2C(=O)O)c1C (stereo not given)	Pf growth 96h 10.4µM
COc1ccc(C2(c3ccc(OC)cc3)NC(=O)N(CC(=O)N(C)C3CCC(C)CC3)C2=O)cc1 (stereo not given)	Pf growth 48h 10µM, Pf growth 96h inconclusive
Cc1ccc(N(C(=O)CCC(=O)Nc2cc(C)on2)C(C(=O)NC2CCCC2)c2cccs2)cc1 (stereo not given)	Pf growth 48h 12µM (no result: Pf growth 96h)
Cc1ccc(S(=O)(=O)N2CCCCC2)cc1NC(=O)CN1CC=C(c2ccccc2)CC1	Pf growth 48h inconclusive, VACV mCherry inh inconclusive, Pf growth 96h 10.4µM
COc1ccc(OC)c(NC(=O)CSC2=Nc3ccccc3C3=NC(CCC(=O)NCc4ccccc4)C(=O)N23)c1 (stereo not given)	none (no result: AMA1 RON2 block, Pf growth 48h, Pf growth 96h)
CC(=O)N1CCc2c(sc3c2c(=O)n(-c2ccccc2)c(=O)n3CC(=O)c2ccc(Cl)cc2)C1	none (no result: AMA1 RON2 block, Pf growth 48h, Pf growth 96h)
COc1ccc(N2CCN(CCNC(=O)C3CC(=O)N(C4CCCC4)C3)CC2)cc1 (stereo not given)	Pf growth 96h 1.85µM
CCc1nc2cccnc2n1-c1ccc(CC(=O)O)cc1	Pf growth 96h 10µM
Cc1c(CCO)sc[n+]1CCc1ccccc1	none (no result: AMA1 RON2 block, Pf growth 48h, Pf growth 96h)
COc1ccccc1-c1cc(NC(=O)COc2ccc(C)c(C)c2)n(-c2ccccc2)n1	none (no result: AMA1 RON2 block, Pf growth 48h, Pf growth 96h)
Cc1ccc(NC(=O)C2CCN(C(=O)OC(C)(C)C)CC2)cc1S(=O)(=O)N1CCCCC1	Pf growth 48h 13µM, Pf growth 96h inconclusive (no result: VACV mCherry inh, Vaccinia Venus)
CCN(CC)S(=O)(=O)c1ccc(N2CCOCC2)c(NC(=O)c2ccc3ccccc3c2)c1	Pf growth 48h inconclusive, Pf growth 96h 11.7µM
CC(C)OCCCNC(=O)CCCn1c(SCC(N)=O)nc2c(sc3ccccc32)c1=O	none (no result: AMA1 RON2 block, Pf growth 48h, Pf growth 96h)
C#CCOCCOCCOCCNc1nc(N2CCOCC2)nc(N2CCN(C(=O)[C@H]([C@@H](C)CC)n3cc(CCCN=C(N)N)nn3)CC2)n1	Pf growth 96h inconclusive
O=C(Nc1cccc(Cl)c1)Nc1nnc(CSCCOc2ccc(Cl)cc2)s1	Pf growth 48h 12µM, Pf growth 96h inconclusive, Vaccinia Venus inconclusive

Assay outcomes from PubChem.
